Counter-ions that a name gives are not always drawn. A number with no mark means an inactive call.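 How the source made its calls: active = AUC significantly below DMSO controls by Student t-fit with adjusted P under 0.01; inactive = not significantly reduced.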

In this experiment the test system is Haemophilus parainfluenzae. Put plainly: growth AUC normalised to DMSO control (fraction of control); higher = less growth inhibition, active = hit call of the paper. As to conditions: 20 µM. The method, boiled down: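 After two anaerobic passages, pathogens were added at a starting OD578 of 0.01 to pre-reduced mGAM plates holding compound at 20 μM with 1% DMSO; hemin and NAD were supplemented for Haemophilus parainfluenzae. Sealed with breathable membranes, plates were read at OD578 hourly for 24 h, in three biological replicates. The trapezoidal rule, applied up to the exponential-to-stationary transition, gave the growth-curve AUC, which was normalised to DMSO controls on the same plate.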
For the compound `COc1ccc2c(c1)N(C[C@H](C)CN(C)C)c1ccccc1S2` [Methotrimeprazine maleate salt], the “growth AUC normalised to DMSO control” value is 1.04.
The value for `Cc1cccn2c(=O)c(-c3nnn[nH]3)cnc12` [Pemirolast potassium] was 0.933; that for `CCN(CC)C(C)CN1c2ccccc2Sc2ccccc21` (stereo not given) [Ethopropazine hydrochloride] was 0.963; that for `CCCC1O[C@@H]2C[C@H]3[C@@H]4CCC5=CC(=O)C=C[C@]5(C)[C@H]4[C@@H](O)C[C@]3(C)[C@]2(C(=O)CO)O1` (stereo not given in full) [Budesonide] was 0.964.
The value for `CC1=C(CC(=O)O)c2cc(F)ccc2/C1=C\c1ccc([S+](C)[O-])cc1` (stereo not given) [Sulindac] was 0.942; that for `CN(C)CCN(Cc1ccccc1)c1ccccn1` [Tripelennamine hydrochloride] was 1.01.
With `CCOC(=O)[C@H](CCc1ccccc1)N[C@@H](C)C(=O)N1Cc2ccccc2C[C@H]1C(=O)O` [Quinapril hydrochloride], the “growth AUC normalised to DMSO control” value was 0.952.
For `CCCCCCCN(CC)CCCC(O)c1ccc(NS(C)(=O)=O)cc1` (stereo not given) [Ibutilide fumarate] the value was 0.938; for `CC(NCCc1ccc(O)cc1)C(O)c1ccc(O)cc1` (stereo not given) [Ritodrine hydrochloride], 1.
The value for `CC[N+](CC)(CC)CCC(O)(c1ccccc1)C1CCCCC1` (stereo not given) [Tridihexethyl chloride] was 1.05; that for `Cc1[nH]c(=O)c(C#N)cc1-c1ccncc1` [Milrinone] was 0.987; that for `CN(C)CCN1C(=O)c2ccccc2N(C)c2ccccc21` [Dibenzepine hydrochloride] was 0.97.
The value for `Clc1ccc(CCC(Cn2ccnc2)Sc2c(Cl)cccc2Cl)cc1` (stereo not given) [Butoconazole nitrate] was 0.97.
Consider `N=C(N)c1ccc(OCCCCCOc2ccc(C(=N)N)cc2)cc1` [Pentamidine isethionate], for which the “growth AUC normalised to DMSO control” value is 0.946.
`CCCc1nn(C)c2c(=O)[nH]c(-c3cc(S(=O)(=O)N4CCN(C)CC4)ccc3OCC)nc12` [Sildenafil]: the “growth AUC normalised to DMSO control” value is 1.1.
On to `Nc1nc(=O)[nH]cc1F` [Flucytosine], for which the “growth AUC normalised to DMSO control” value was 0.95.
As for `CCCNCC(O)COc1ccccc1C(=O)CCc1ccccc1` (stereo not given) [Propafenone hydrochloride], the “growth AUC normalised to DMSO control” value was 1.01.
As to `CCCCCN(C)CCC(O)(P(=O)(O)O)P(=O)(O)O` [Ibandronate sodium], the “growth AUC normalised to DMSO control” value was 0.995.
The value for `Cc1cccc(CN2CCN(C(c3ccccc3)c3ccc(Cl)cc3)CC2)c1` (stereo not given) [Meclozine dihydrochloride] was 0.948.
The value for `CC(=O)N[C@@H](CC(C)C)C(=O)O` [N-Acetyl-L-leucine] was 1.02; that for `CC(=O)c1ccc2c(c1)N(CCCN1CCC(CCO)CC1)c1ccccc1S2` [Piperacetazine] was 1.09.
As to `CN1CCN(c2c(F)cc3c(=O)c(C(=O)O)cn4c3c2SCC4)CC1` [Rufloxacin], the “growth AUC normalised to DMSO control” value was 0.0692 (active).
Take `C#C[C@]1(O)CC[C@H]2[C@@H]3CCC4=CCCC[C@@H]4[C@H]3CC[C@@]21C` [Lynestrenol]: the “growth AUC normalised to DMSO control” value was 0.931.
For `N[C@@H](Cc1cc(I)c(Oc2ccc(O)c(I)c2)c(I)c1)C(=O)O` [Liothyronine] the value was 0.943.
For `NC(CO)C(=O)NNCc1ccc(O)c(O)c1O` (stereo not given) [Benserazide hydrochloride] the value was 1.05; for `Cc1ccc(-c2ncc(Cl)cc2-c2ccc(S(C)(=O)=O)cc2)cn1` [Etoricoxib], 1.
For `CNC1(C)C2CCC(C2)C1(C)C` (stereo not given) [Mecamylamine hydrochloride] the value was 0.988.
As for `CC(=O)[C@@]1(O)CC[C@H]2[C@@H]3C[C@H](C)C4=CC(=O)C=C[C@]4(C)[C@@]3(F)[C@@H](O)C[C@@]21C` [Fluorometholone], the “growth AUC normalised to DMSO control” value was 1.
The value for `CCOc1ccc(NC(C)=O)cc1` [Phenacetin] was 0.924; that for `CC[C@H](C)[C@H]1O[C@]2(C=C[C@@H]1C)C[C@@H]1C[C@@H](C/C=C(\C)[C@@H](O[C@H]3C[C@H](OC)[C@@H](O[C@H]4C[C@H](OC)[C@@H](O)[C@H](C)O4)[C@H](C)O3)[C@@H](C)/C=C/C=C3\CO[C@@H]4[C@H](O)C(C)=C[C@@H](C(=O)O1)[C@]34O)O2.CO[C@H]1C[C@H](O[C@H]2[C@H](C)O[C@@H](O[C@@H]3/C(C)=C/C[C@@H]4C[C@@H](C[C@]5(C=C[C@H](C)[C@@H](C(C)C)O5)O4)OC(=O)[C@@H]4C=C(C)[C@@H](O)[C@H]5OC/C(=C\C=C\[C@@H]3C)[C@]54O)C[C@@H]2OC)O[C@@H](C)[C@@H]1O` [Avermectin B1] was 0.997.

The values are drawn from the supplement of paper PMC12350171.
